In PubChem BioAssay AID1159580 (chemical genetic matrix, 2015):
Out of some 5,500 compounds screened, about 2,000 (36%) were called active. Roughly 18% stayed inconclusive and do not appear here. No stated cut-off is given here; in the data, active means normalized growth mostly below about 0.91 (no sharp cut-off); inconclusive means no clear call, values can overlap the other calls; inactive means mostly above about 0.92. The list shows a part of the results.

Assay: chemical genetic growth profiling, strain panel (AID 1159580);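 further: tested at 20 µM; growth read once vehicle control cultures reached saturation at 30 °C; 1 = growth at the plate median or of vehicle wells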
Conditions: S. cerevisiae deletion strains, growth OD

Measured: normalized growth

CC(C)=CCC/C(C)=C/COc1ccc2ccc(=O)oc2c1
inactive: locus YAL021C, strain ccr4, stronger effect = lower value 0.994 | locus YAL026C, strain drs2, stronger effect = lower value 0.999 | locus YAL030W, strain snc1, stronger effect = lower value 0.986 | locus YBL061C, strain skt5, stronger effect = lower value 0.985 | locus YBR009C, strain hhf1, stronger effect = lower value 0.976 | locus YBR023C, strain chs3, stronger effect = lower value 0.982 | locus YBR171W, strain sec66, stronger effect = lower value 0.981 | locus YBR231C, strain swc5, stronger effect = lower value 0.996 | locus YBR279W, strain paf1, stronger effect = lower value 0.99 | locus YCL011C, strain gbp2, stronger effect = lower value 0.978 | locus YCL016C, strain dcc1, stronger effect = lower value 0.988 | locus YCL061C, strain MRC1, stronger effect = lower value 1 | locus YCL069W, strain vba3, stronger effect = lower value 0.985 | locus YCR088W, strain abp1, stronger effect = lower value 0.99 | locus YDL005C, strain med2, stronger effect = lower value 1 | locus YDL040C, strain nat1, stronger effect = lower value 0.986 | locus YDR001C, strain nth1, stronger effect = lower value 0.993 | locus YDR069C, strain doa4, stronger effect = lower value 0.998 | locus YDR137W, strain rgp1, stronger effect = lower value 0.893 | locus YDR159W, strain sac3, stronger effect = lower value 1.01 | locus YDR195W, strain ref2 1.04 | locus YDR297W, strain sur2, stronger effect = lower value 0.984 | locus YDR334W, strain swr1, stronger effect = lower value 0.992 | locus YDR335W, strain msn5, stronger effect = lower value 1 | locus YDR392W, strain spt3, stronger effect = lower value 0.952 | locus YEL003W, strain gim4, stronger effect = lower value 0.997 | locus YEL037C, strain rad23, stronger effect = lower value 0.991 | locus YEL061C, strain CIN8 (second series), stronger effect = lower value 0.993 | locus YER015W, strain faa2, stronger effect = lower value 1 | locus YER016W, strain bim1, stronger effect = lower value 0.986 | locus YER111C, strain swi4, stronger effect = lower value 1 | locus YER155C, strain BEM2 (second series), stronger effect = lower value 0.999 | locus YFR010W, strain ubp6, stronger effect = lower value 1 | locus YGL167C, strain pmr1, stronger effect = lower value 0.985 | locus YGL173C, strain kem1, stronger effect = lower value 0.99 | locus YGL227W, strain vid30, stronger effect = lower value 0.992 | locus YGL240W, strain doc1, stronger effect = lower value 0.999 | locus YGL253W, strain hxk2, stronger effect = lower value 0.994 | locus YHR013C, strain ard1, stronger effect = lower value 0.971 | locus YHR027C, strain rpn1, stronger effect = lower value 0.998 | locus YHR030C, strain SLT2, stronger effect = lower value 0.948 | locus YHR079C, strain IRE1, stronger effect = lower value 0.969 | locus YHR142W, strain chs7, stronger effect = lower value 0.962 | locus YJL092W, strain hpr5, stronger effect = lower value 1 | locus YJL095W, strain BCK1 (second series), stronger effect = lower value 0.987 | locus YJL095W, strain BCK1, stronger effect = lower value 0.937 | locus YJL115W, strain asf1, stronger effect = lower value 1 | locus YJL129C, strain trk1, stronger effect = lower value 0.911 | locus YJL154C, strain vps35, stronger effect = lower value 0.99 | locus YJL164C, strain tpk1, stronger effect = lower value 0.966 | locus YJL166W, strain qcr8, stronger effect = lower value 0.99 | locus YJL187C, strain SWE1, stronger effect = lower value 0.99 | locus YJR066W, strain TOR1, stronger effect = lower value 0.932 | locus YKL160W, strain elf1, stronger effect = lower value 0.976 | locus YKR026C, strain gcn3, stronger effect = lower value 0.99 | locus YKR091W, strain srl3, stronger effect = lower value 0.985 | locus YLL001W, strain dnm1, stronger effect = lower value 1 | locus YLL026W, stronger effect = lower value 0.984 | locus YLL041C, strain sdh2, stronger effect = lower value 0.983 | locus YLR027C, strain aat2, stronger effect = lower value 0.974 | locus YLR113W, strain HOG1, stronger effect = lower value 0.944 | locus YLR221C, strain rsa3, stronger effect = lower value 0.976 | locus YLR258W, strain gsy2, stronger effect = lower value 0.981 | locus YLR262C, strain YPT6 (second series), stronger effect = lower value 0.932 | locus YLR320W, strain mms22, stronger effect = lower value 0.974 | locus YLR342W, strain FKS1, stronger effect = lower value 0.97 | locus YLR357W, strain rsc2, stronger effect = lower value 1.01 | locus YLR370C, strain arc18, stronger effect = lower value 0.999 | locus YLR384C, strain iki3, stronger effect = lower value 0.992 | locus YML120C, strain ndi1, stronger effect = lower value 0.973 | locus YMR058W, strain fet3, stronger effect = lower value 1 | locus YMR125W, strain sto1, stronger effect = lower value 0.996 | locus YMR129W, stronger effect = lower value 0.993 | locus YMR205C, strain PFK2, stronger effect = lower value 0.96 | locus YMR231W, strain pep5, stronger effect = lower value 0.965 | locus YNL071W, strain lat1, stronger effect = lower value 0.965 | locus YNL183C, strain NPR1, stronger effect = lower value 0.912 | locus YNL209W, strain ssb2, stronger effect = lower value 0.983 | locus YNL248C, strain rpa49, stronger effect = lower value 0.981 | locus YNL322C, strain KRE1 (second series), stronger effect = lower value 0.994 | locus YNR049C, strain mso1, stronger effect = lower value 0.996 | locus YOR001W, strain rrp6, stronger effect = lower value 0.989 | locus YOR070C, strain gyp1, stronger effect = lower value 0.983 | locus YOR080W, strain dia2, stronger effect = lower value 0.997 | locus YOR083W, strain WHI5, stronger effect = lower value 0.978 | locus YOR106W, strain vam3, stronger effect = lower value 0.933 | locus YOR231W, strain MKK1, stronger effect = lower value 0.968 | locus YOR265W, strain rbl2, stronger effect = lower value 0.973 | locus YOR270C, strain vph1, stronger effect = lower value 0.896 | locus YOR290C, strain snf2, stronger effect = lower value 0.968 | locus YPL051W, strain arl3, stronger effect = lower value 0.987 | locus YPL078C, strain atp4, stronger effect = lower value 0.983 | locus YPL106C, strain sse1, stronger effect = lower value 1.01 | locus YPL240C, strain hsp82, stronger effect = lower value 0.992 | locus YPL256C, strain CLN2, stronger effect = lower value 0.917
